Source: PubChem BioAssay
Hits are enriched below; roughly 1.3% of the tested compounds scored in any of these assays.
GLD-1 RNA inh = GLD-1/TGE RNA complex disruptors, primary screen, biochemical, fluorescence polarization; actives 0.44% (n = 320,000); inhibition, % at 5.96 µM; purified GLD-1 + fluorescein TGE RNA; Female germline-specific tumor suppressor gld-1 (Caenorhabditis elegans), Q17339;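 active = percent inhibition above a per-plate cutoff, the plate mean of test compounds plus 3 SD, cut at about 30% in these data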;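 note: 0% = DMSO wells with GLD-1 and probe and 100% = wells lacking GLD-1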
Target sequence (Q17339 whole entry, looked up): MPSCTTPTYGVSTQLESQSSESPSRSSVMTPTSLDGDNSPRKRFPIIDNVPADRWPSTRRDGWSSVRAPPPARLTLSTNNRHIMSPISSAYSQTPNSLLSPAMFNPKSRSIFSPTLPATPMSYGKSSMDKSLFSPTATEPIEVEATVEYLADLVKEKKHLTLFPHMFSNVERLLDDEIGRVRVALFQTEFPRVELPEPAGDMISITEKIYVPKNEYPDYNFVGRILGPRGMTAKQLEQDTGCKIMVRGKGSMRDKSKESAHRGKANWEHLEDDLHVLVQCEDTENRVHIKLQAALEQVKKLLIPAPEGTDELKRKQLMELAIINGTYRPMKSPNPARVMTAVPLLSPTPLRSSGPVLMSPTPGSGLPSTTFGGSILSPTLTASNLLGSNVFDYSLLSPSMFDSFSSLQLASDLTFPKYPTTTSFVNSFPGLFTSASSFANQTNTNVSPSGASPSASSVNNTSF
EBV gp42 inh = Epstein-Barr virus gp42 inhibitors, primary screen, biochemical, uHTS, fluorescence polarization. Fluorescence polarization binding assay, mP read-out. inhibition, % (tested at 21.74 µM). actives 0.42% (n = 220,000). AID 1085, 2008; in the data active = inhibition above about 50%
eLon inh = inhibitors of E. coli Lon protease, primary screen, biochemical, fluorescence polarization | P0A9M0 | purified E. coli Lon protease | inhibition, % at 7.94 µM | actives 0.42% (n = 360,000) | AID 602123, 2011; in the data active = inhibition above about 13%, passing the limit was not always enough;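 note: 0% = enzyme with probe and DMSO and 100% = no enzyme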
BCLXL inh = inhibitors of human Bcl-xL, primary screen, biochemical, fluorescence polarization, HTS; Bcl-2-like protein 1 (Homo sapiens), Q07817; GST-Bcl-xL / FITC-Bim BH3 peptide fluorescence polarization; inhibition, % at 10.9 µM; actives 0.7% (n = 320,000); AID 2129, 2009;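 active = inhibition above the mean of all tested compounds plus 3 SD, cutoff set per campaign, cut at about 30% in these data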;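 note: 0% = DMSO wells and 100% = unlabeled Bim-BH3 peptide competitor; inhibitors lower millipolarization by displacing the labeled peptide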
MEX-5 binding = MEX-5 zinc finger RNA-binding disruptors – biochemical, C. elegans, fluorescence polarization, MLPCN library, primary screen; Zinc finger protein mex-5 (Caenorhabditis elegans), Q9XUB2; MEX-5/FITC-TCR2 RNA binding; stronger effect = lower value; activity score (negative = inhibition of binding), % at 10 µM; actives 0.38% (n = 300,000); AID 1832, 2009;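 active = inhibition past about -25% in most replicates, and total fluorescence under double the plate's negative control median, limit read from the data; inconclusive = replicates evenly split on the limit, or fluorescence at least double controls; inactive = too little inhibition in most replicates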;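 note: 0% = DMSO and -100% = 5 µM competing unlabeled TCR2 RNA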
E coli Lon conf = E. coli Lon protease inhibitor retest, confirmation, biochemical, fluorescence polarization. inhibition, % at 7.94 µM. actives 31% (n = 1,400). purified E. coli Lon. shares compounds with eLon inh; in the data active = inhibition above about 16%;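 note: 0% = enzyme with probe and DMSO and 100% = no enzyme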
* marks the source's active call; other numbers are inactive results; ? = inconclusive; . = not tested or not shown; + = active, no number.

SMILES	GLD-1 RNA inh	EBV gp42 inh	eLon inh	BCLXL inh	MEX-5 binding	E coli Lon conf
CC(=O)Nc1ccc(Nc2ccc3c4c(cc(=O)n3C)-c3ccccc3C(=O)c24)cc1	28	36	33*	61*	-5	52*
O=C(COC(=O)Cc1ccc(Cl)cc1)NCc1cccs1	4	.	-3	.	.	.
Cn1c(=O)n(CC(=O)N2CCN(c3nnc(-c4ccccc4)c4ccccc34)CC2)c2ccccc21	3	-2	6	5	-2	.
COc1ccc(CCNC(=O)Cn2nnc(C(=O)Nc3cccc(C)c3C)c2N)cc1OC	-1	.	-16	7	1	.
CCCn1c(NC(=O)CSCC(=O)Nc2cc(C)on2)nc2ccccc21	2	.	22*	-9	-1	-4
COc1cc(C(=O)OCC(=O)N2CCOCC2)c([N+](=O)[O-])cc1OC	5	.	18*	6	0	-4
Nc1ccc2c3c(ccc([N+](=O)[O-])c13)CC2	.	.	-5	.	.	.
O=C(Cn1ccc2ccccc2c1=O)NCC(=O)N1CCCCC1	2	.	-10	-1	-1	.
O=C(O)CC(NNC(=O)c1ccccc1)C(=O)Nc1cccc([N+](=O)[O-])c1 (configuration not stated)	4	-16	16*	-2	-3	12
Nc1[nH]c(C(=O)c2ccccc2)c(-c2ccccc2Br)c1C(=O)NCCc1ccc(Cl)cc1Cl	.	.	2	.	.	.
Cc1nn(-c2ccc(F)cc2F)c2c1-c1nc(N3CCCC3)ncc1CC2	7	-15	16*	-4	-1	6
Cc1ccc(N(CC(=O)NC2CC2)S(=O)(=O)c2ccccc2)c(C)c1	-4	.	-2	-12	1	.
COc1cc(-c2onc3ccc(Br)cc23)cc(OC)c1OC	-5	9	-2	5	2	.
COc1ccc(N2CCN(C(CNC(=O)c3ccco3)c3cccnc3)CC2)cc1 (configuration not stated)	-7	-4	1	7	-1	.
COc1cc(C=C2C(=O)c3ccccc3C2=O)ccc1O	-6	-17	3	2	-2	.
COc1cccc(C(=O)Nc2ccc(Oc3cccc(C(F)(F)F)c3)nc2)c1	0	0	3	7	-1	.
CNc1ccc2c3c(cccc13)C(=O)N(C)C2=O	119*	.	+	178*	?	+
CCCS(=O)(=O)NC(=O)C1(C)CCCN(C(=O)c2ccccc2F)C1 (configuration not stated)	.	.	-14	.	.	.
O=C(NCc1ccccc1)c1cc(C2CCCCN2S(=O)(=O)c2cccs2)on1 (configuration not stated)	.	.	-7	.	.	.
Fc1ccccc1-c1cc2ccccc2cn1	-7	.	-3	-6	.	.
COc1cc(/C=C2\C(=N)N3N=C(S(C)(=O)=O)SC3=NC2=O)ccc1OC(=O)c1ccco1	-1	.	-30	2	2	.
O=C1N[C@H](C(=O)O)CS1	2	.	.	7	3	.
ClCc1ncc(-c2ccc(Cl)cc2)o1	2	-12	2	4	3	.
COc1ccc(CN2CCOCCOCCN(Cc3ccc(OC)cc3)CCOCCOCC2)cc1	4	-8	-7	4	4	.
CCN(CC)S(=O)(=O)c1ccc(N2CCOCC2)c(NC(=O)c2cc3ccccc3o2)c1	.	.	30*	.	.	-2
SMILES	GLD-1 RNA inh	EBV gp42 inh	eLon inh	BCLXL inh	MEX-5 binding	E coli Lon conf
CC1(C)CC(=O)C2=C(C1)OC1=C(C(=O)CC(C)(C)C1)C2c1ccc(O)cc1O	128*	117*	65*	174*	?	96*
O=C(CCN1C(=O)C2CC=C(Cl)CC2C1=O)N1CCCCC1 (configuration not stated)	58*	13	29*	54*	-41*	52*
O=C(NCCCN1CCCC1=O)C1CCN(S(=O)(=O)c2ccccc2)CC1	5	.	-4	5	.	.
CCn1c(C(=O)O)c(S(=O)(=O)c2ccc(Cl)cc2)c2ccccc21	.	.	-1	.	0	.
CCN1C(=O)[C@H]2[C@@H](c3ccc(C)cc3)N[C@]3(CCCN(Cc4cccn4C)C3=O)[C@H]2C1=O	.	.	-6	.	.	.
COCCN(C(=O)C1=COCCO1)c1c(N)n(CC(C)C)c(=O)[nH]c1=O	18	.	24*	12	.	7
Cn1c2ccccc2c(=O)c2ccc(NCCc3cccs3)cc21	79*	.	92*	.	.	23*
Nc1nc(-c2ccco2)c(-c2ccco2)s1	2	-13	2	18	-1	.
COCCNC(=O)/C(C#N)=c1\s/c(=C\c2ccccc2OC(F)F)c(=O)n1Cc1ccccc1	1	-51	.	-3	1	.
O=C1OC(Nc2cc(Br)cc3cccnc23)c2ccccc21 (configuration not stated)	11	2	42*	64*	.	-4
O=[N+]([O-])c1ccc(Cc2ccccn2)c([N+](=O)[O-])c1	5	.	3	1	-2	.
COc1ccc(S(=O)(=O)/N=C2/NC(=O)/C(=C\c3cc(OC)c(OC)cc3[N+](=O)[O-])S2)cc1	1	-2	-3	16	-10	.
COC(=O)C1=C(C)NC2=C(C(=O)CCC2)C1c1ccc(-c2ccsc2C(=O)OC)o1 (configuration not stated)	0	-8	18*	6	-1	-27
Cc1cccn2c(=O)c3cc(C(=O)NCC4CCCO4)c(=N)n(CCN4CCOCC4)c3nc12 (configuration not stated)	-8	-21	7	0	-6	.
COc1ccc(N=NC2=C(O)CC(C)(C)CC2=O)cc1	-9	-40	-13	-6	8	.
Cc1cc(C)c2nc(N(CCN(C)C)C(=O)c3ccc4ccccc4c3)sc2c1	0	.	20*	-2	-1	-4
O=C(COC(=O)c1ccc(O)cc1O)NC1CC1	2	.	-4	0	.	.
COc1cc(C(CC(=O)N2CCCC2)c2c(OC)cc(OC)c3ccc(=O)oc23)cc(OC)c1OC (configuration not stated)	55*	-12	37*	36*	-39*	14
CSCC[C@@H](CO)NC(=O)[C@H]1O[C@@H](n2ccc(N)nc2=O)[C@H](O)[C@@H]1O	.	.	9	.	.	.
CCOc1ccc(NC(=O)CC2C(=O)Nc3ccccc3N2C(=O)c2ccccc2)cc1 (configuration not stated)	2	-8	15*	-1	2	0
CCN1CCN(C(=O)CSCc2nc(-c3ccc(OC)c(OC)c3)oc2C)CC1	0	-29	15*	4	-2	7
Cc1cc(C)c(C)c(S(=O)(=O)Nc2ccccc2N2CCOCC2)c1C	9	.	-3	.	.	.
COc1ccc(N=NC2=C(O)CC(C)(C)CC2=O)c(OC)c1	-42	-102	22*	-21	14	-90
CCc1nnc(NC(=O)C2c3ccccc3Oc3ccccc32)s1	5	0	19*	0	3	-32
CN(C)c1ccc(C(=S)N2CCNCC2)cc1	-2	0	1	3	0	.
